# Source: PubChem BioAssay
# VDR inh – Inhibitors of the vitamin D receptor (VDR): qHTS | VDR-SRC2-3 peptide fluorescence polarization, 2 h | Potency, µM, for inactives: max response, negative = inhibition, actives largely listed as inhibitors | 400,000 tested, 0.93% active | AID 504847, 2011 | Vitamin D3 receptor (Homo sapiens), P11473; note: % is set by controls: 0 for no effect and ±100 for the full control effect
#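 Reagent solutions, kept cold and dark, are dispensed first; compounds are then pinned in at 23 nl, plates briefly spun, and incubated 2 h at ambient temperature. Inhibition of VDR–SRC2-3 peptide binding is read by fluorescence polarization.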
# GLS inh – qHTS for Inhibitors of Glutaminase (GLS); GLS enzymatic activity, qHTS titration; Potency, µM (titrated, usually from 45.5 µM), without a hit: at the top dose activity change, negative = inhibition, hits mostly inhibitors; 410,000 tested, 0.21% active; AID 624170, 2012; note: % is set by controls: 0 for no effect and ±100 for the full control effect
#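 hKGA in 45 mM KH2PO4 pH 8.2, 0.02% Tween-20 with pin-transferred compounds; 1 mM L-glutamine (stock) plus glutamate oxidase/HRP/Amplex Red coupling added. Fluorescence read initially and after 30 min at RT.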
# TrxR1 inh – qHTS Assay for Inhibitors of Mammalian Selenoprotein Thioredoxin Reductase 1 (TrxR1): qHTS | Thioredoxin reductase 1, cytoplasmic (Rattus norvegicus), O89049 | recombinant rTrxR1, NADPH fluorescence consumption, selenite substrate | Potency, µM (series often up to 114 µM), for inactives: at the highest dose activity change, negative = inhibition, most hits filed as inhibitors | 390,000 tested, 1% active | AID 588453, 2011; note: % is set by controls: 0 for no effect and ±100 for the full control effect; nearly all actives have a fitted effect of over 65% in size
#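 Rat TrxR1 (90 nM in the dispensed reagent) was pre-reduced with 400 uM NADPH for 5 min at room temperature, then incubated with compound for 15 min. After 400 uM selenite was added, NADPH fluorescence (Ex 340/Em 450 nm) was followed for 8 min.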
# TrxR1 substrate – qHTS Assay for Substrates of Mammalian Selenoprotein Thioredoxin Reductase 1 (TrxR1): qHTS; Thioredoxin reductase 1, cytoplasmic (Rattus norvegicus), O89049; purified TrxR1 substrate turnover, NADPH consumption readout; Potency, µM (highest dose often 114 µM), without a hit: top-dose activity change, negative = substrate turnover; 390,000 tested, 0.01% active; note: % is set by controls: 0 for no effect and ±100 for the full control effect; nearly all actives have a fitted effect of over 50% in size
#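 Rat TrxR1, dispensed at 90 nM, was prereduced with 400 uM NADPH (final) for 5 min at ~22 deg C, then incubated with compound 15 min before 400 uM selenite. A first-read NADPH fluorescence drop versus no-compound background flagged substrates.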
# Sfp inh – qHTS Assay for Inhibitors of Bacillus subtilis Sfp phosphopantetheinyl transferase (PPTase); Biochemical Sfp PPTase activity, qHTS; Potency, µM, for the others: largest response in the series, negative = inhibition, hits mostly inhibitors; 310,000 tested, 3.5% active;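 note: the enzyme is Sfp with the accession as filed and its product quenches rhodamine fluorescence; 0% = enzyme reaction without inhibitor and -100% = no enzyme wells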
#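 Buffer: 50 mM Hepes-Na pH 7.6, 10 mM MgCl2, 0.01% Nonidet P-40, 0.01% BSA. Enzyme 15 nM, pre-exposed to compound 15 min; substrates then added and fluorescence change tracked over 30 min.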
# KAT2A inh – qHTS Assay for Inhibitors of GCN5L2; Histone acetyltransferase KAT2A (Homo sapiens), Q92830; GCN5L2 HAT assay, ThioGlo1 CoA-SH fluorescence; Potency, µM (doses to about 58.9 µM), for the others: at the top dose activity change, negative = inhibition, actives largely listed as inhibitors; 390,000 tested, 0.21% active; note: % is set by controls: 0 for no effect and ±100 for the full control effect
# Target sequence (Q92830 whole entry, looked up): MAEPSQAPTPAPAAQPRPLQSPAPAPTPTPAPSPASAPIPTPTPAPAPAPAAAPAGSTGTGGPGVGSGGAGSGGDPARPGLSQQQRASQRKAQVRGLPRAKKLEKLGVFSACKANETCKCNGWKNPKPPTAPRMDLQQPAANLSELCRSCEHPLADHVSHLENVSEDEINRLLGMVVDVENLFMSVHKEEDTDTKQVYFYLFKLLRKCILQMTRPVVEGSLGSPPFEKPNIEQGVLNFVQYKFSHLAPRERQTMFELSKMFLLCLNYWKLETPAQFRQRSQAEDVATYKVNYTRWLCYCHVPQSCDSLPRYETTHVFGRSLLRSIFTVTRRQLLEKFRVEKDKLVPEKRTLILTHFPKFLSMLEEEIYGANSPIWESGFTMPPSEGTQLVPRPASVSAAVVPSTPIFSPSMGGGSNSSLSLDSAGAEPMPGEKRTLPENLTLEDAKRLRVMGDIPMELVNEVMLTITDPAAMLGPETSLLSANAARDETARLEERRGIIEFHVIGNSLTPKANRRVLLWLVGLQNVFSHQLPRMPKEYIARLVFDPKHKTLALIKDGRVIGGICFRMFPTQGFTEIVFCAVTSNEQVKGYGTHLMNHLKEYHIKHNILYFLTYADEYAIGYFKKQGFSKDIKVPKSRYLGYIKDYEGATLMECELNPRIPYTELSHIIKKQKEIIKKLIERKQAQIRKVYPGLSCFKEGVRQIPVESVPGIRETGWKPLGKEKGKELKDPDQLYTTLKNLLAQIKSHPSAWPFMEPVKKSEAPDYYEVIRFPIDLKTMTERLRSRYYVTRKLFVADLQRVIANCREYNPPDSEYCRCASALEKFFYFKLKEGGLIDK
#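 Preincubate 20nM GCN5L2 with compound 15 min, RT → add 50uM ThioGlo1 + 75uM H3(1-25) + 70uM acetyl-CoA → read fluorescence 0 and 20 min. Primary qHTS; fluorescent artifacts likely.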
# VDR inh confirm – qHTS for Inhibitors of the vitamin D receptor (VDR): Hit Validation in Primary Screen | shares compounds with VDR inh | VDR-coactivator inhibition assay, qHTS confirmation | Potency, µM, hits mostly inhibitors | 840 tested, 89% active
# VDR FP fluor – qHTS for Inhibitors of the vitamin D receptor (VDR): Hit Validation using a Fluorescein Assay; shares compounds with VDR inh; VDR-coactivator binding, fluorescein fluorescence polarization; Potency, µM (series often up to 57.1 µM), inactives show top-dose activity change, negative = inhibition, most hits filed as inhibitors; 840 tested, 48% active; AID 602200, 2012
# VDR bla – qHTS for Inhibitors of the vitamin D receptor (VDR): Hit Validation using a Beta-Lactamase Assay | shares compounds with VDR inh | VDR beta-lactamase reporter cells, FRET ratio; cells co-treated with VDR agonist LG190178 | Potency, µM (highest dose often 46.1 µM), inactives show at the top dose activity change, negative = inhibition, actives largely listed as inhibitors | 840 tested, 23% active | AID 602202, 2012; note: % is set by controls: 0 for no effect and ±100 for the full control effect
# VDR viability – qHTS for Inhibitors of the vitamin D receptor (VDR): Hit Validation using a Cytotoxicity Assay. 840 tested, 18% active. Potency, µM (highest dose often 48.3 µM), for inactives: at the highest dose activity change, negative = cytotoxicity, hits mostly cytotoxic. cytotoxicity counter-screen, cell viability, qHTS. shares compounds with VDR inh;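 note: plate controls were DMSO for no effect and high-concentration cycloheximide for full effect; nearly all actives have a fitted effect of over 75% in size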
# Active calls of the source: *; ? = inconclusive; . = not tested or not shown; [ ] = dose if it differs, or a comment. Only some compounds are listed: those with a hit (about 3.8% of all), similar ones and a draw of the others. Calls come from the whole dose curve; as a rule, active = well fitted curve in the direction sought with a large enough effect; inconclusive = small, poorly fitted or top-dose-only effect, or another doubt; inactive = no such curve, though single readings can be large; an effect the other way counts as inactive or inconclusive. Potency is the fitted concentration of half-maximal effect.
SMILES,VDR inh,GLS inh,TrxR1 inh,TrxR1 substrate,Sfp inh,KAT2A inh,VDR inh confirm,VDR FP fluor,VDR bla,VDR viability
CCOc1ccc2nc(N(CCCN(C)C)C(=O)c3ccc4c(c3)CCCC4)sc2c1,24%,-7%,-3%,-8%,-24%,-3%,.,.,.,.
c1ccc(-c2nn3c(Cn4cnc5ccccc54)nnc3s2)cc1,?,-26%,-11%,2%,10µM*,?,20*,7.1µM*,-21%,-19%
CCOC(=O)c1c(N)sc(N)c1C(=O)OCC,8.9µM*,30%,-11%,-3%,?,-17%,4.7*,8.9µM*,1%,9%
O=C(O)c1cc(-c2cccs2)nn1-c1ccc(F)cc1,3%,-11%,9%,1%,19%,-13%,.,.,.,.
O=S(=O)(/N=C(/Sc1ccc(Cl)cc1)c1ccccc1)c1ccccc1,35µM*,.,?,9%[0.0914 µM],.,.,3.5*,11µM*,0%,11%
C=CCNC(=O)c1ccccc1NC(=O)Nc1ccccc1,1%,3%,3%,5%,8%,-4%,.,.,.,.
O=c1[nH]c(/C(Cl)=C/c2cccc(C(F)(F)F)c2)nc2cc(Cl)ccc12,0%,-10%,35%,17%,12%,-2%,.,.,.,.
O=C(O)CCNc1ccc(NCCC(=O)O)c2c1C(=O)c1ccccc1C2=O,7.1µM*,?,-15%[57.1 µM],-8%[57.1 µM],-13%,-15%,7.5*,28%,1%,?
COc1ccccc1OCCC(=O)OCC(=O)Nc1ccc2c(c1)OCO2,-8%,4%,10%[11.4 µM],15%[57.1 µM],.,0%,.,.,.,.
O=C(CC1CCOCC1)Nc1ccc(Cl)c(Cl)c1,-3%,-11%,20%,7%,-3%,-9%,.,.,.,.
O=C(COc1ccccc1)Nc1nnc(-c2ccco2)o1,4%,7%,-3%[57.1 µM],4%[57.1 µM],-18%,3%,.,.,.,.
Cc1cccc(NC(=O)NNC(=O)c2cc3ccccc3cc2O)c1C,2%,-8%,22%[57.1 µM],7%,-2%,?,.,.,.,.
Cc1ccc(N(C(=O)c2csnn2)C(C(=O)NC2CCCCC2)c2cccnc2)cc1C (stereo not drawn),-3%,2%,11%[57.1 µM],6%[57.1 µM],15%,-3%,.,.,.,.
C(=NN=C1c2ccccc2-c2ccccc21)c1c[nH]c2ccccc12,-12%,0%,9%[11.4 µM],9%[57.1 µM],.,.,.,.,.,.
O=C(/C=C/c1ccccc1)n1cnnc1SC/C=C/c1ccccc1,40µM*,1%,-53%,-19%[57.1 µM],?,-2%,17*,?,12%,-5%
CC(Oc1ccccc1)C(=O)NC1C(=O)N2C(C(=O)O)C(C)(C)S[C@@H]12 (stereo partly drawn),9%,.,.,.,-2%,8%,.,.,.,.
CC(=O)Nc1cccc(C(=O)/C=C/c2ccc(C)cc2)c1,25µM*,9%,?,-18%,-3%,8%,21*,?,?,?
Cc1cccc(-c2nc(CN3CCN(C(=O)C4CCCO4)CC3)cs2)c1 (stereo not drawn),-10%,7%,-19%,-8%,10%,-3%,.,.,.,.
Oc1ccc(C=NNc2nc3ccccc3s2)c(O)c1,20%,7%,14%,0%,.,.,.,.,.,.
O=C(NC1CC(=O)N(c2cccc(F)c2)C1)C1CCCCC1 (stereo not drawn),-4%,5%,15%[57.1 µM],3%[57.1 µM],.,1%,.,.,.,.
CCOC(=O)c1cc(-c2ccccc2)sc1NC(=O)C(C)C,?,12%,6%,2%,-2%,-8%,.,.,.,.
Cc1ccc(C(=O)CSC2=C(C#N)C(c3ccco3)C3=C(CCCC3=O)N2)cc1 (stereo not drawn),-29%,-1%,?,1%,-23%,-6%,.,.,.,.
CC1C/C(=C\c2cccnc2)C(=O)/C(=C/c2cccnc2)C1 (stereo not drawn),35µM*,9%,50µM*,-5%,?,-1%,12*,?,2.1µM*,?
Cc1ccccc1NC(=O)COC(=O)c1c(C)nn(-c2ccccc2)c1C,.,0%,.,.,.,.,.,.,.,.
O=C1C(=O)c2ccc(-c3ccccc3)cc2-c2ccccc21,3.5µM*,-7%,?,10µM*,1%,-6%,0.67*,?,3.3µM*,2.5µM*
CC(=O)Nc1sc(N/N=C\c2ccccc2)nc1-c1cccs1,32µM*,?,24%[57.1 µM],-19%[57.1 µM],50µM*,-16%,3.4*,?,-2%,-10%
O=C1C(Cl)=C(N2CCOCC2)C(=O)N1c1cccc(C(F)(F)F)c1,35µM*,5%,-8%,-2%,-1%,-7%,30*,28µM*,7%,-4%
CCOC(=O)c1c(-c2ccccc2)csc1NC(=O)c1nc(S(=O)(=O)CC)ncc1Cl,18µM*,-7%,3.2µM*,0%,.,-6%,3.2*,?,4.6µM*,21µM*
COC(=O)c1c(C)oc2c1cc(NS(=O)(=O)c1ccc(C(=O)O)cc1)c1ccccc12,?,0%,?,-10%,-19%,-3%,.,.,.,.
CCOc1ccccc1NC(=O)c1nc(S(=O)(=O)Cc2ccccc2)ncc1Cl,11µM*,-4%,7.9µM*,-4%,-9%,-10%,6.7*,3.2µM*,6.5µM*,8.2µM*
